High-throughput results from PubChem BioAssay.
Sampled rows, rich in hits. Any-hit rate of the full collection: about 2.9%.
PLCb3 inh = human PLC-beta3 inhibitors, primary screen, biochemical, fluorescence | 1-phosphatidylinositol 4,5-bisphosphate phosphodiesterase beta-3 (Homo sapiens), Q01970 | Purified PLC-beta3, fluorogenic substrate | inhibition, % at 12.2 µM | hit rate 0.18% among 370,000 | AID 720704, 2013; in the data active means inhibition above about 11%
ADAM17 inh = ADAM17 inhibitors, primary screen, biochemical, QFRET. hit rate 0.83% among 370,000. Disintegrin and metalloproteinase domain-containing protein 17 (Homo sapiens), P78536. inhibition, % at 6.95 µM. AID 720648, 2013. recombinant ADAM17, EDANS/DABCYL FRET peptide cleavage;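 active means inhibition above the mean of compounds lying between control limits plus 3 SD, set per campaign, cut at about 8.5% in these data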
Target sequence (P78536 215-824 limits assumed): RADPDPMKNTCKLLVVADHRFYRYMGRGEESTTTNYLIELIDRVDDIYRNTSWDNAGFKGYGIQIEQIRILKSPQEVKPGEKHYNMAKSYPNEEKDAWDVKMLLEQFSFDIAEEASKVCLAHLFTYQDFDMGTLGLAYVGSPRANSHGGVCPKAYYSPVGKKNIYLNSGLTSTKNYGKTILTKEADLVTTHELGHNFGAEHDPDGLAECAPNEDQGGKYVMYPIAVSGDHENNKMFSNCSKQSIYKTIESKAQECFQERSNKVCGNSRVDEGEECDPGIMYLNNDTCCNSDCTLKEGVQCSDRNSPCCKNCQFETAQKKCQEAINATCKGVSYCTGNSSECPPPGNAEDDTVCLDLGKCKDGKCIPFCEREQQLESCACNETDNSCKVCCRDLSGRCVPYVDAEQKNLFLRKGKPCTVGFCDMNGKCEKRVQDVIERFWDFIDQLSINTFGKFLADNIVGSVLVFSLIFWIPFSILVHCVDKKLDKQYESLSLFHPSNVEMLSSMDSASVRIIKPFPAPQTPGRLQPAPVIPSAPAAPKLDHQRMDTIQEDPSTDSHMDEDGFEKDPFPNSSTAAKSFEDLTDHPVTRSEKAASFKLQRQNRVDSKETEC
KLK7 zymogen act = proKLK7 zymogen activators, primary screen, biochemical, fluorescence intensity; Kallikrein-7 (Homo sapiens), P49862; purified proKLK7, EDANS-DABCYL substrate fluorescence; 100% is mature enzyme control, 0% vehicle; activation, % at 7 µM; hit rate 0.9% among 370,000;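 active means activation above the mean of all tested compounds plus 3 SD, computed per campaign excluding outliers beyond control limits, cut at about 13% in these data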
PLCg1 inh = PLC-gamma1 enzyme inhibitors, primary screen, biochemical, fluorescence, purified enzyme. hit rate 0.84% among 370,000. AID 720700, 2013. fluorogenic substrate. 1-phosphatidylinositol 4,5-bisphosphate phosphodiesterase gamma-1 (Homo sapiens), P19174. inhibition, % at 12.2 µM; in the data active means inhibition above about 9.5%
ADAM10 inh = human ADAM10 inhibitors, primary screen, biochemical, QFRET, HTS | Disintegrin and metalloproteinase domain-containing protein 10 (Homo sapiens), O14672 | recombinant ADAM10, EDANS/DABCYL FRET peptide cleavage, 3 h | inhibition, % at 7 µM | hit rate 0.62% among 370,000 | AID 720582, 2013;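 active means inhibition above a per-campaign cutoff equal to the mean of compounds falling between control-based bounds plus 3 SD, cut at about 20% in these data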
ADAM10 counter = ADAM10 inhibitors, counter-screen for ADAM17 exosite inhibitor project, biochemical, FRET, human ADAM10 | hit rate 47% among 2,900 | inhibition, % at 6.95 µM | shares compounds with ADAM17 inh | recombinant ADAM10, EDANS/DABCYL FRET peptide cleavage, 3 h;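 active means mean inhibition over the triplicate runs exceeds the activity threshold set in the earlier primary screen, cut at about 20% in these data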
ADAM17 confirm = ADAM17 inhibitors, hit retest, confirmation, biochemical, QFRET peptide cleavage; inhibition, % at 6.95 µM; recombinant ADAM17, EDANS/DABCYL QFRET peptide cleavage; AID 743257, 2014; hit rate 65% among 2,900; shares compounds with ADAM17 inh;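 active means mean inhibition across replicates above the hit cutoff set in the primary screen, cut at about 8.5% in these data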
Numbers stand for hits; – = inactive; · = no result given.

SMILES | PLCb3 inh | ADAM17 inh | KLK7 zymogen act | PLCg1 inh | ADAM10 inh | ADAM10 counter | ADAM17 confirm
COc1cc2c(cc1OC)-c1cc(Nc3ccccc3)nc(=O)n1CC2 | – | – | – | – | – | · | ·
O=C(CCCOC(=O)c1ccc(O)cc1O)c1ccc(Br)cc1 | – | 11 | – | – | – | – | 10
Cc1cc(C)cc(C(=O)OCCCN(C)C2CN(Cc3cn(Cc4ccccc4C(F)(F)F)nn3)S(=O)(=O)C2)c1 (stereo not given) | – | – | – | – | – | · | ·
O=C(CCS(=O)(=O)c1cccs1)Nc1ccc(C(=O)NCc2cccs2)cc1 | – | – | – | – | – | · | ·
C/C(=N\NC(=S)NCc1ccccc1)c1ccc2ccccc2c1OC(F)F | – | 12.5 | – | – | – | – | –
Cc1ccc(C#CC[N+]2(C)CCCCC2)cc1 | – | – | – | – | – | · | ·
O=C(C[n+]1ccccc1)Nc1nc2ccccc2s1 | – | 9.4 | – | – | – | – | 14.8
CC(C)(C)c1cc(C(=O)NNc2cc(C(F)(F)F)ccc2Cl)n(Cc2ccccc2)n1 | – | 10 | – | – | – | 27 | 10
O=C(CCCN=C1NS(=O)(=O)c2ccccc21)Nc1ccc(Cl)cc1 | – | – | – | – | – | · | ·
OCCN(Cc1ccccc1)C(=S)Nc1ccc(Cl)cc1Cl | – | – | – | – | – | · | ·
C[C@@H]1CC=C[C@H]2[C@H]1C(=O)N(Cc1ccccc1)[C@H]2c1ccc2ccccc2c1 | – | 9.4 | – | – | – | – | –
COC(=O)[C@]12C[C@H](CC(=O)NCc3ccccc3)C(=O)N(Cc3ccco3)C1=C[C@H](COCc1ccccc1)O[C@@H]2C | – | 10 | – | – | – | 27 | 12
CCCC(=O)N1CC2(C)CN(C(=O)CCC)CC(CCC)(C1)C2=O | – | 12 | – | – | – | – | –
CCOC(=O)C1=C(C)Nc2ccccc2N/C1=N\S(=O)(=O)c1ccc(Cl)cc1 | – | 12 | – | – | – | – | –
Cc1ccc(S(=O)(=O)CC(=O)Nc2nc(-c3ccccc3)cs2)cc1 | – | – | – | – | – | · | ·
O=C(O)c1ccccc1/C=N/NC(=O)C1CCCCC1 | – | – | – | – | – | · | ·
Cc1ccc(C2=NNC(=O)C(P(=O)(c3ccccc3)c3ccccc3)C2)cc1 (stereo not given) | – | 9.4 | – | – | – | – | –
Cc1ccc(SCC(=O)OCC(=O)NCc2ccco2)cc1 | – | 9.2 | – | – | – | – | –
COC(=O)N1CCC[C@H]1c1cccc2[nH]cc(C)c12 | – | – | – | – | – | · | ·
COC(=O)C1CN(Cc2ccc(C)cc2)CCS(=O)(=O)N1Cc1cn(Cc2ccc(Cl)cc2)nn1 (stereo not given) | – | – | – | – | – | · | ·
Cc1cccc(C)c1NC(=O)C1CCCN1S(=O)(=O)c1cccc2cccnc12 (stereo not given) | – | – | – | – | – | · | ·
Clc1ccc(OCCOCCOc2cccc3cccnc23)c(Br)c1 | – | 8.9 | – | – | – | – | 13
CCCN1CNC(=S)N(c2ccccc2OCC)C1 | – | – | – | – | – | · | ·
O=C(CCC(=O)Nc1ccccc1)NCCO | – | 11 | – | – | – | – | –
O=C(NC(CC1=CCCCC1)c1ccc2ccccc2c1)C(F)(F)F (stereo not given) | – | – | – | – | – | · | ·
SMILES | PLCb3 inh | ADAM17 inh | KLK7 zymogen act | PLCg1 inh | ADAM10 inh | ADAM10 counter | ADAM17 confirm
C=CC[C@H](CC(=O)N[C@H](CO)Cc1ccccc1)C(=O)N[C@H](COC(=O)[C@@H](CC=C)CC(=O)OC(C)(C)C)Cc1c[nH]c2ccccc12 | – | 14 | – | – | – | 27 | 15
COc1ccc2c(c1OC)C(=O)OC2CC(=O)c1ccc(O)c(O)c1 (stereo not given) | – | – | – | – | – | · | ·
O=C(NC(=S)Nc1ccc2c(c1)OCCO2)c1cccc2ccccc12 | – | 10.9 | – | – | – | – | 11.2
COC(=O)[C@]12C[C@H](CC(=O)N3CCOCC3)C(=O)N(CCc3ccc(OC)c(OC)c3)C1=C[C@H](C1CCCC1)O[C@@H]2C | – | – | – | – | – | · | ·
CCN(CC)c1ccc2cc(-c3nc4ccccc4n3C)c(=O)oc2c1 | – | – | – | – | – | · | ·
O=C1CC(N(CCc2ccccc2)C(=S)Nc2ccccc2)C(=O)N1c1ccccc1 (stereo not given) | – | 8.7 | – | – | – | – | 8.9
Cc1cccc(C(=O)N(CCc2ccccc2)Cc2ccccc2)c1[N+](=O)[O-] | – | 8.8 | – | – | – | 27.9 | 13.0
Cc1c(Cl)cccc1Nc1nc(N)nc(CSc2nc3ccccc3s2)n1 | – | 9.5 | – | – | – | – | 11.0
CC(C)c1cc(=O)oc2c3c4c(cc12)CCCN4CCC3 | – | – | – | – | – | · | ·
Cc1ccc(SCc2nc(N)nc(Nc3ccccc3C)n2)cc1C | – | 9.2 | – | – | – | – | –
N#Cc1cc2c(=O)n3ccccc3nc2n(-c2ccc(Cl)cc2)c1=O | – | – | – | – | – | · | ·
CCOC(=O)c1c(NC(=O)CSc2c[nH]c3ccccc23)sc2c1CCCC2 | – | 9.7 | – | – | – | 23.9 | 16.7
COc1ccccc1-c1cc(C(=O)Nc2sc3c(c2C#N)CCC(C)C3)c2ccccc2n1 (stereo not given) | – | 9.9 | – | – | – | – | –
COc1ccc(O)c(-c2c(-c3ccc(Cl)cc3)n[nH]c2C)c1 | – | – | – | – | – | · | ·
CC(c1nc2ccccc2[nH]1)n1c(=O)c(-c2ccco2)nc2ccccc21 (stereo not given) | – | – | – | – | – | · | ·
COCCOc1ccc(C(F)(F)F)cc1NC(=O)CN1C(=O)NC2(CCCc3ccccc32)C1=O (stereo not given) | – | 9.7 | – | – | – | – | 10.0
CCOC(=O)[C@@H]1[C@H]2COc3ccc(Br)cc3[C@H]2N2C(=O)N(c3ccc(C)cc3)C(=O)[C@]12C | – | 8.8 | – | – | – | 33 | 22
O=C(OCC(=O)N1CCCc2ccccc21)c1cc(Cl)ccc1O | – | – | – | – | – | · | ·
CN1CCN(Cc2cc(=O)oc3ccc(Cl)cc23)CC1 | – | – | – | – | – | · | ·
O=C(/C=C/c1ccccc1Cl)Nc1ccccc1 | – | – | – | – | – | · | ·
